The whole screen tested about 3,400 compounds, of which about 840 (25%) were called active. About 11% were inconclusive and are not listed. A selection follows. Entries with a potency or affinity are not part of this list. Values without a mark were called inactive.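 The calls were made as follows: active = fitted half-maximal concentration of signal decrease at or below twice the sample's top tested concentration; inconclusive = flat curve between -70 and -30 percent, or poor fit; inactive = flat within 30 percent, signal rise, or potency above limit.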
Assay: T. gondii growth inhibition with IFN-gamma, dose response, cell-based, ME49Luc, HeLa, luciferase, 72 h (AID 1259418)
Details: T. gondii ME49Luc in IFN-y HeLa, stronger effect = lower value, -100% = high-dose IFN-γ control wells; at 19.5 µM unless noted

| SMILES | max activity |
| --- | --- |
| COc1ccc(CN2CCc3nc(SCc4nc(-c5cccc(C)c5)oc4C)[nH]c(=O)c3C2)cc1 | -7.54% [at 2.6 µM] |
| O=C(CN1CCC2(CC1)N=C(c1ccc(Cl)cc1)C(=O)N2)Nc1ccc2c(c1)OCO2 | -13.7% [at 1.35 µM] |
| Cc1ccc(C)c(-c2coc(-c3ccc(NC(=O)Nc4ccc(F)cc4)cc3)n2)c1 | -5.84% [at 0.35 µM] |
| COc1cccc(CNC(=O)Nc2ccc(-c3nc(-c4cc(C)ccc4C)co3)cc2)c1 | 7.66% [at 0.16 µM] |
| CCc1ccc(NC(=O)Nc2ccc(-c3nc(-c4ccccc4)co3)cc2)cc1 | 8.96% |
| CCc1cccc(Nc2nc(-c3ccc(OC)cc3)nc3ccccc23)c1 | 18.8% [at 0.35 µM] |
| Cc1cccc(-c2nc(Cn3c(=O)c4c(C)cc(C)nc4n(-c4ccccc4)c3=O)c(C)o2)c1 | -12.2% [at 0.35 µM] |
| COc1ccc(NC(=O)Nc2ccc(-c3nc(-c4ccc(C)cc4C)co3)cc2)cc1OC | 23.8% |
| Cc1ccccc1-c1nc(CN2CCN(C(=O)Nc3ccccc3C(F)(F)F)CC2)c(C)o1 | 9.13% [at 0.16 µM] |
| Cc1oc(-c2ccc(OC(C)C)cc2)nc1CN(c1ccccc1)S(=O)(=O)c1cccs1 | 21% |
| CCOc1ccc(-c2nc(CN(c3ccc(OCC)cc3)S(=O)(=O)c3cccs3)c(C)o2)cc1 | 4% |
| COc1ccc(N(Cc2nc(-c3ccc(OC(C)C)cc3)oc2C)S(=O)(=O)c2cccs2)cc1 | -11.1% [at 0.35 µM] |
| COc1ccc(-c2nc(CN(c3ccc(C)cc3)S(=O)(=O)c3cccs3)c(C)o2)cc1 | -6.38% [at 0.16 µM] |
| COc1ccc(N(Cc2nc(-c3ccc(C)cc3)oc2C)S(=O)(=O)c2cccs2)cc1 | 9.59% [at 0.35 µM] |
| CCOc1ccc(N(Cc2nc(-c3cccc(C)c3)oc2C)S(=O)(=O)c2cccs2)cc1 | 11.4% [at 10 µM] |
| CC(C)NC(=O)CC1Nc2c3ccccc3nc(=S)n2C1=O (stereo not given) | 98.4% |
| COc1ccc(C(=O)/C=C/c2cc(C(=O)O)cc3c2OCOC3)c(O)c1 | 24.8% [at 10 µM] |
| CCn1cc(CN2CCCC2c2cc(C(C)C)on2)c2cc(OC)ccc21 (stereo not given) | 7.79% [at 2.6 µM] |
| Cc1cccc(-c2nc(Cn3nnc(-c4nc(-c5cccc(Cl)c5)no4)c3C)c(C)o2)c1 | 8.17% [at 2.6 µM] |
| O=C(C1CCC1)N1CC[C@H]2CN(Cc3cccc(Cl)c3)S(=O)(=O)[C@@H]2CC1 | -9.19% |
